hNpr1 antagonist = blocks ANP-stimulated signaling of human Npr1 receptor. P16066. HEK293 hNpr1 GloSensor cGMP, ANP-stimulated luminescence. Potency, µM (highest dose often 46.3 µM), hits mostly inhibitors. actives 1.6% (n = 76,000); calls by dose curve; further: nearly all actives have a fitted effect of over 60% in size
Target sequence (P16066 whole entry, looked up): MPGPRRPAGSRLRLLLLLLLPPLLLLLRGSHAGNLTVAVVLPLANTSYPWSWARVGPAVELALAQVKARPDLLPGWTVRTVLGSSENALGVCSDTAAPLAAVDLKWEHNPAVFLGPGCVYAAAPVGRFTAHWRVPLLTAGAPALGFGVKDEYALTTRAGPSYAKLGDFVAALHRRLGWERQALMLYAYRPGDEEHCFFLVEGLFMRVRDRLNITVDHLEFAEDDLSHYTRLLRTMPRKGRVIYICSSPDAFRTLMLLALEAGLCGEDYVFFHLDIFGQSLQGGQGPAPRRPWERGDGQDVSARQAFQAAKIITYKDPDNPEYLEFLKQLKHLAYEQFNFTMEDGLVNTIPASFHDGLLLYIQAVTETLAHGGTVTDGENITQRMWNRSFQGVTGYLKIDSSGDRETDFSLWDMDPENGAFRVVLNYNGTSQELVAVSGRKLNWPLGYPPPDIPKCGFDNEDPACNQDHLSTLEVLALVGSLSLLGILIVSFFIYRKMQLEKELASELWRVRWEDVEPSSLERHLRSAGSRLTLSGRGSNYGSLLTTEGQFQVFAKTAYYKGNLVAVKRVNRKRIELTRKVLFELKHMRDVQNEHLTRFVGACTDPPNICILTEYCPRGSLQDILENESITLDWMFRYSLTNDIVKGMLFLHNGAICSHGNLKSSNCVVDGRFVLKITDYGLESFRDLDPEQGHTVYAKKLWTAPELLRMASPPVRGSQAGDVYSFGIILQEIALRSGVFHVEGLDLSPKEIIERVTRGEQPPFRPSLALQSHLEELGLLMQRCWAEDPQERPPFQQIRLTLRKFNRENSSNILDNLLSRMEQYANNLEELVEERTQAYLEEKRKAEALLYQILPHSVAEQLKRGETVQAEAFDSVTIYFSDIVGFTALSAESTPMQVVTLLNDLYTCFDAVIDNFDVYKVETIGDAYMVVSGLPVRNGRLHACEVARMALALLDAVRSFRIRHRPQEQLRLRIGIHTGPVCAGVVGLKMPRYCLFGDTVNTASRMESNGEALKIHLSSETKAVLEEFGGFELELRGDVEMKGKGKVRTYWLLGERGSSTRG
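HEK293 cells stably expressing human Npr1 and cGMP GloSensor pGS-40F, loaded 2 h with 2% GloSensor reagent, given compound 30 min at room temperature. Luminescence read before and 20 min after 0.1 nM hNppA.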
NIH3T3 tox = kills NIH 3T3 cells; NIH 3T3 viability, CellTiter-Glo ATP luminescence, 48-72 h; Potency, µM (doses to about 96.7 µM), hits mostly inhibitors; AID 1345082; actives 4.3% (n = 94,000); further: nearly all actives have a fitted effect of over 55% in size
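Cytotoxicity is measured as loss of cellular ATP: NIH 3T3 cells (400/well) are exposed to compound for 48 or 72 hr at 37 °C, then CellTiter-Glo luminescence is imaged after 10 min at room temperature.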
HEK293 tox = HEK 293 cell cytotoxicity. Potency, µM (titrated, usually from 115 µM), hits mostly inhibitors. HEK 293 viability, ATP luminescence (CellTiter-Glo), 48-72 h. actives 6.6% (n = 94,000); further: nearly all actives have a fitted effect of over 60% in size
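HEK 293 cells at 250 cells/well were exposed to compounds by pintool transfer for 48 or 72 hr at 37 degree Celsius, 5% CO2. Viability was read as ATP-coupled luminescence with CellTiter-Glo after 10 min at room temperature.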
Luciferase inh = inhibitors of firefly (Photinus pyralis) luciferase | P08659 | purified P. pyralis luciferase, luminescence, biochemical | Potency, µM (highest dose often 115 µM), hits mostly inhibitors | actives 2.5% (n = 76,000) | AID 1347043; further: nearly all actives have a fitted effect of over 65% in size
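Biochemical qHTS: compound (6-point titration) added to 10uM D-luciferin plus 10uM ATP in Tris acetate pH 7.5 buffer with Mg, Tween-20 and BSA, then purified enzyme at 10nM; light output imaged.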
Each line names hits and unclear results; the compound was inactive in the other large screens. Hits are enriched below; roughly 11% of the tested compounds scored in any of these assays. Unless noted, the call rests on the fitted dose curve; in most records, active means well fitted curve in the direction sought with a large enough effect; inconclusive means small, poorly fitted or top-dose-only effect, or another doubt; inactive means no such curve, though single readings can be large; an effect the other way counts as inactive or inconclusive.

Cc1cnc(CCNC(=O)C2(c3ccccc3)CC2)n1C1CCCCCC1	NIH3T3 tox inconclusive, HEK293 tox 40µM
O=C(NCCc1ccccc1)C1(CCO)CCN(c2ncccn2)C1 (stereo unspecified)	HEK293 tox inconclusive (no result: hNpr1 antagonist, Luciferase inh)
CCc1nc2c(c(-c3ccc(Cl)cc3)n1)CN(C(=O)c1ccc(C(F)(F)F)cc1)CC2	NIH3T3 tox inconclusive, HEK293 tox inconclusive
CC(C)(C)CN[C@H]1C[C@@H](Cc2cc(COc3ccccc3)on2)C1(C)C	NIH3T3 tox 28µM, HEK293 tox 22µM
Cc1nc(N2CCC(NC(=O)c3nn(C)c4ccccc34)CC2)cc(C(F)(F)F)n1	hNpr1 antagonist inconclusive, NIH3T3 tox inconclusive, HEK293 tox 45µM
COc1cccc(CNC(=O)c2cc(-c3cccc(C(F)(F)F)c3)nc3c2cnn3C)c1	none (no result: hNpr1 antagonist, Luciferase inh)
CCCc1ccc(S(=O)(=O)N2CCC(c3c[nH]c4c(C)cccc34)CC2)cc1	NIH3T3 tox inconclusive, HEK293 tox 50µM
COCCCn1c(=O)c(C(=O)N2CCN(C(=O)c3ccc(C)cc3)CC2)nc2cccnc21	none (no result: hNpr1 antagonist, Luciferase inh)
CCN1c2cc(C(=O)Nc3cccc(OC(F)(F)F)c3)ccc2C(=O)N2CCCCCC21 (stereo unspecified)	NIH3T3 tox 28µM, HEK293 tox inconclusive
CCn1cc(-c2ccc(Cl)cc2)cc1C(=O)NCCOC	none
O=C(c1cc2ccccc2[nH]1)N1CCCC2(C1)NC(=O)N(Cc1ccccc1)C2=O (stereo unspecified)	HEK293 tox inconclusive
O=C1c2cnc(-c3ccsc3)nc2OCCN1c1cccc(C(F)(F)F)c1	hNpr1 antagonist inconclusive, NIH3T3 tox 112µM, HEK293 tox 100µM, Luciferase inh 63µM
CSc1ccc(-c2cccc(CN3CCC(NC(=O)c4cccc(Cl)c4)CC3)c2)cc1	none (no result: hNpr1 antagonist, Luciferase inh)
O=C1N[C@H](CC(=O)N2CCC(c3ccccc3)C2)C(=O)Nc2ccccc21 (stereo partly specified)	none
COc1cc(NC(=O)Nc2nc3c(s2)C[C@]2(C)CC[C@@H]4[C@H](OC(=O)[C@H]4C)[C@H]2[C@@H]3C)cc(OC)c1	NIH3T3 tox inconclusive, HEK293 tox inconclusive, Luciferase inh inconclusive
CCCn1cc(-c2ccnc(NCc3c(F)ccc(C)c3F)n2)c(C)n1	NIH3T3 tox inconclusive, HEK293 tox 50µM
COc1cccc(CNC(=O)Cn2c(N3CCc4ccccc4C3)nc(C)cc2=O)c1	HEK293 tox 45µM
CC(Cc1ccncc1)Nc1nccc(-c2cnn(-c3ccccc3)c2)n1 (stereo unspecified)	NIH3T3 tox inconclusive, HEK293 tox 40µM, Luciferase inh inconclusive
CN(Cc1ccccc1)C(=O)C[C@@H]1CCNC[C@@H]1Cc1cc(-c2ccccc2)on1	NIH3T3 tox 10µM, HEK293 tox 25µM
Cc1cccc(C(=O)Nc2cccc(-c3ccc(N4CCN(C)CC4)nn3)c2)c1	NIH3T3 tox 40µM, HEK293 tox inconclusive, Luciferase inh 32µM
CCCNC1(Cc2cc(C(=O)N3CCCCC3)on2)COC1	none
O=C(Nc1ccc2c(N3CCOCC3)ncnc2c1)c1cccc(Br)c1	NIH3T3 tox inconclusive, HEK293 tox 63.1µM
COc1ccccc1-n1c(=O)c(C(=O)NC2CC2)nc2cccnc21	none (no result: hNpr1 antagonist, Luciferase inh)
Cc1onc(C(=O)N2CCCCCCNC(=O)[C@@H]3CCCC[C@@H]32)c1Cn1cccn1	none
COc1cccc(-c2cccc(CN3CCCC3C(=O)N3CCCC(C)C3)c2)c1 (stereo unspecified)	NIH3T3 tox inconclusive, HEK293 tox 50.1µM (no result: hNpr1 antagonist, Luciferase inh)
O=C1COc2ccc(-c3ccc4c(c3)OCO4)nc2CN1Cc1ccc(C(F)(F)F)cc1	NIH3T3 tox inconclusive
COCc1ccc(C(=O)N2CCCC(CCc3cccc(OC)c3)C2)o1 (stereo unspecified)	NIH3T3 tox inconclusive, HEK293 tox 79µM
Cc1ccccc1-c1cc(O)c2c(c1)CNCCO2	none
CN1C[C@H](C(=O)NCCOc2ccccc2)C[C@H]1c1cccc(C(F)(F)F)c1	NIH3T3 tox inconclusive, HEK293 tox 100µM
O=C(NC1CCCCC1)c1cc(-c2ccc(F)cc2)c2nncn2n1	NIH3T3 tox inconclusive (no result: hNpr1 antagonist, Luciferase inh)
Clc1ccc(-c2ccc(CN3CC[C@H]4CC[C@@H](C3)N4)o2)cc1	NIH3T3 tox 28µM, HEK293 tox 28µM, Luciferase inh inconclusive
CC(C)c1nc2c(c(-c3ccc(O)cc3)n1)CCN(C(=O)c1cccc(Cl)c1)CC2	HEK293 tox inconclusive
CC(C)(C)c1ccc(-c2noc(CNC(=O)CN3C(=O)CNC3=O)n2)cc1	Luciferase inh 18µM
O=C(C[C@@H]1CCNC[C@@H]1Cc1cc(-c2ccc(F)cc2)on1)NCc1ccccc1	NIH3T3 tox 112µM, HEK293 tox 100µM
COc1cc(OC)cc(C(=O)Nc2ccc3c(c2)CN(Cc2ccccc2)C(=O)C(C)O3)c1 (stereo unspecified)	NIH3T3 tox inconclusive, HEK293 tox inconclusive
CC(=O)Nc1ccc(-c2nnc3n2CCN(C(=O)C2CCCC2)C3)cc1	none (no result: hNpr1 antagonist, Luciferase inh)
Cc1cccc2c(C3CCN(S(=O)(=O)c4c(Cl)cccc4Cl)CC3)c[nH]c12	NIH3T3 tox inconclusive, HEK293 tox inconclusive
Cn1cc(-c2cn(C)c(=O)n3cc(COc4ccc(Cl)cc4)nc23)cn1	NIH3T3 tox inconclusive, HEK293 tox 70.8µM, Luciferase inh inconclusive
COc1cccc(-c2cc(C3CCN(C(=O)Nc4ccccc4C(F)(F)F)CC3)[nH]n2)c1	NIH3T3 tox 31.6µM, HEK293 tox 22.4µM
O=C(CCCc1ccccc1)N1CCC[C@H]1c1nc(-c2ccccc2Cl)no1	NIH3T3 tox inconclusive, HEK293 tox inconclusive
O=C(NCc1ccc2nonc2c1)[C@@]12CNC[C@@H]1CN(C1CCCC1)C2	none
O=C(NC1CC1)C1CCCN1Cc1ccc(-c2cncnc2)cc1 (stereo unspecified)	none (no result: hNpr1 antagonist, Luciferase inh)
COc1ccccc1-c1cccc(CN2CCC(NC(=O)Cc3ccc(F)cc3)CC2)c1	NIH3T3 tox 31.6µM, HEK293 tox inconclusive (no result: hNpr1 antagonist, Luciferase inh)
Cc1cccc(-c2cccc(CN3CCC(NC(=O)c4ccccc4C)CC3)c2)c1	NIH3T3 tox 32µM, HEK293 tox 40µM (no result: hNpr1 antagonist, Luciferase inh)
Cc1cccc(NC(=O)Cn2ccn3nc(-c4ccccc4)c(CO)c3c2=O)c1C	NIH3T3 tox inconclusive, HEK293 tox 89µM
CCn1nccc1C(=O)N1c2ccccc2CC1c1nnc(C2CCOCC2)o1 (stereo unspecified)	none
O=C1CCc2cc(NC(=O)c3cccc(C(F)(F)F)c3)ccc2N1	NIH3T3 tox inconclusive, HEK293 tox inconclusive
COc1ccccc1-c1cccc(CN2CCC(NC(=O)c3ccc(C(F)(F)F)cc3)CC2)c1	NIH3T3 tox 25.1µM, HEK293 tox 22.4µM (no result: hNpr1 antagonist, Luciferase inh)
O=C(c1ccco1)N1CC(Oc2ccc(-c3nc(-c4ccccc4)no3)cc2)C1	hNpr1 antagonist inconclusive, NIH3T3 tox 28µM, HEK293 tox 20µM, Luciferase inh inconclusive
Cc1nnc2ccc(N3CCCC(N[S+](=O)([O-])c4ccccc4)C3)nn12 (stereo unspecified)	none (no result: hNpr1 antagonist, Luciferase inh)

Source: PubChem
